This passage reports outcome and AC50 results from PubChem BioAssay (EPA / NIEHS).

Broadly, the AC50 is the concentration giving half of the maximal activity seen.

SMILES strings stand for the structures. The source made the active and inactive calls. How the source made its calls: active means hit-call score of the fitted dose curve at least 0.9, where 1 is the maximum; inactive means score below 0.9.

What all share (settings): mRNA level, 48 h; actives raise or lower the signal
Read-out in experiment [1]: matrix metalloproteinase-10 (MMP10), MMP10 (gene 4319)
Kind of experiment: LTEA_HepaRG_MMP10: Life Technologies and Expression Analysis (LTEA) Assay for matrix metalloproteinase-10 (MMP10) using HepaRG (AID 2283517). Summed up: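 In differentiated HepaRG cultures kept in 0.5% DMSO, test chemicals act for 48 h over an eight-point range with a top dose of 100 uM. Expression is then quantified by TaqMan RT-PCR against ACTB, GAPDH and POLR2A.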

Read-out in a further experiment: MYC, MYC (gene 4609)
Kind of experiment: LTEA_HepaRG_MYC: Life Technologies and Expression Analysis (LTEA) Assay for MYC using HepaRG (AID 2283518). Summed up: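 qRT-PCR read-out of MYC transcript (Fluidigm TaqMan, housekeeping-normalized) after 48 h chemical exposure of HepaRG cells; eight concentrations, top 100 uM, half-log steps. Bidirectional curve fitting against 0.5% DMSO vehicle baseline.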

Read-out in experiment [2]: matrix metalloproteinase-3 (MMP3), MMP3 (gene 4314)
Kind of experiment: LTEA_HepaRG_MMP3: Life Technologies and Expression Analysis (LTEA) Assay for matrix metalloproteinase-3 (MMP3) using HepaRG (AID 2283519). Put shortly:
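Human liver HepaRG cultures received chemicals (top concentration 100 uM, 0.5% DMSO) for 48 h in duplicate. MMP3 mRNA induction or loss was then assessed via TaqMan qRT-PCR with housekeeping-gene normalisation.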

Read-out in experiment [3]: Paternally Expressed 10 (PEG10), PEG10 (gene 23089)
Briefly: LTEA_HepaRG_PEG10: Life Technologies and Expression Analysis (LTEA) Assay for Paternally Expressed 10 (PEG10) using HepaRG (AID 2283520).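 On AC50: differentiated HepaRG human liver cells in serum-free induction medium with 0.5% DMSO; PEG10 transcript by qRT-PCR normalised to ACTB GAPDH and POLR2A.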 Put shortly:
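PEG10 transcript measured by Fluidigm qRT-PCR, normalized to three housekeeping genes, in HepaRG cells treated 48 h (highest 100 uM, half-log steps, 0.5% DMSO vehicle). Cells plated 48 h before switching to serum-free induction medium.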

Read-out in experiment [4]: Protein phosphatase 2A (PPP2R4), PTPA (gene 5524)
Briefly: LTEA_HepaRG_PPP2R4: Life Technologies and Expression Analysis (LTEA) Assay for Protein phosphatase 2A (PPP2R4) using HepaRG (AID 2283522). Put shortly:
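Expression was quantified by Fluidigm qRT-PCR normalised to three housekeeping genes after 48 h treatment. Human HepaRG cells received an 8-point series from 100 µM downward by half-logs, in duplicate with 0.5% DMSO vehicle and 1 mM phenobarbital as induction control.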

Read-out in experiment [5]: Phosphatase and tensin (PTEN), PTEN (gene 5728)
Kind of experiment: LTEA_HepaRG_PTEN: Life Technologies and Expression Analysis (LTEA) Assay for Phosphatase and tensin (PTEN) using HepaRG (AID 2283523). Summed up: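 Expression of PTEN is quantified in the human liver line HepaRG following two days of dosing (top concentration 100 uM, half-log dilutions, 0.5% DMSO). Values derive from bidirectional curve fitting relative to DMSO controls.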

Read-out in experiment [6]: solute carrier (SLC22A1), SLC22A1 (gene 6580)
Kind of experiment: LTEA_HepaRG_SLC22A1: Life Technologies and Expression Analysis (LTEA) Assay for solute carrier (SLC22A1) using HepaRG (AID 2283524).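 On AC50: differentiated human HepaRG liver cells in serum-free induction medium; TaqMan qRT-PCR normalized to ACTB GAPDH and POLR2A housekeeping genes.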 Summed up: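 Transcript induction or suppression of SLC22A1 in human HepaRG cultures is scored after 48 h chemical treatment, with DMSO (0.5%) as baseline for bidirectional fitting. Concentrations span eight half-log points topping at 100 uM.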

Read-out in experiment [7]: Pyruvate Dehydrogenase Kinase 4 (PDK4), PDK4 (gene 5166)
Kind of experiment: LTEA_HepaRG_PDK4: Life Technologies and Expression Analysis (LTEA) Assay for Pyruvate Dehydrogenase Kinase 4 (PDK4) using HepaRG (AID 2283525). Summed up:
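Eight-point, half-log concentration series (max 100 uM, 0.5% DMSO) applied to differentiated HepaRG cells for 48 h in duplicate. Endpoint: PDK4 mRNA induction or repression by qRT-PCR against DMSO baseline.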

Read-out in experiment [8]: NAD(P)H dehydrogenase [quinone] 1 (NQO1), NQO1 (gene 1728)
Kind of experiment: LTEA_HepaRG_NQO1: Life Technologies and Expression Analysis (LTEA) Assay for NAD(P)H dehydrogenase [quinone] 1 (NQO1) using HepaRG (AID 2283526). Summed up: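 NQO1 transcript induction or loss measured by TaqMan qRT-PCR, referenced to three housekeeping genes and fitted bidirectionally against 0.5% DMSO. HepaRG cultures exposed 48 h, duplicate, eight-point half-log series, top 100 uM.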

Read-out in experiment [9]: Nuclear factor erythroid 2-related factor 2 (Homo sapiens) (UniProt Q16236)
Briefly: LTEA_HepaRG_NFE2L2: Life Technologies and Expression Analysis (LTEA) Assay for Nuclear factor erythroid 2-related factor 2 (NFE2L2) Transcription Factor using HepaRG (AID 2283527).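 Further: TaqMan qRT-PCR transcript level normalised to ACTB GAPDH and POLR2A housekeeping genes.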 Summed up: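 Human liver HepaRG line treated in duplicate for 48 h with an eight-point series topping at 100 uM. Gene expression of NFE2L2 by qRT-PCR, bidirectionally fitted against the vehicle control.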

Read-out in experiment [10]: succinate dehydrogenase complex iron sulfur subunit B (SDHB), SDHB (gene 6390)
Kind of experiment: LTEA_HepaRG_SDHB: Life Technologies and Expression Analysis (LTEA) Assay for succinate dehydrogenase complex iron sulfur subunit B (SDHB) using HepaRG (AID 2283528). Put shortly: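 HepaRG cells (~100,000/well, plated 48 h) exposed in duplicate for 48 h in serum-free induction medium to 8-point half-log series from 100 uM in 0.5% DMSO; mRNA by qRT-PCR normalised to ACTB, GAPDH, POLR2A; bidirectional fit versus DMSO.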

Read-out in experiment [11]: Signal transducer and activator of transcription 3 (Homo sapiens) (UniProt P40763)
Briefly: LTEA_HepaRG_STAT3: Life Technologies and Expression Analysis (LTEA) Assay for Signal transducer and activator of transcription (STAT3) using HepaRG (AID 2283529). Summed up:
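In this transcriptional endpoint, HepaRG cultures receive test chemicals at up to 100 uM for 48 h, tested in duplicate. STAT3 mRNA is normalized to ACTB, GAPDH and POLR2A.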

Read-out in experiment [12]: solute carrier (SLCO1B1), SLCO1B1 (gene 10599)
Briefly: LTEA_HepaRG_SLCO1B1: Life Technologies and Expression Analysis (LTEA) Assay for solute carrier (SLCO1B1) using HepaRG (AID 2283530). Put shortly:
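SLCO1B1 transcript read by qRT-PCR (Fluidigm arrays), normalized to three housekeeping genes, after 48 h chemical exposure of HepaRG cells; bidirectional concentration-response fitting versus 0.5% DMSO baseline. Eight-point half-log series, maximum 100 uM.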

Read-out in experiment [13]: sulfotransferase 2A1 (SULT2A1), SULT2A1 (gene 6822)
Briefly: LTEA_HepaRG_SULT2A1: Life Technologies and Expression Analysis (LTEA) Assay for sulfotransferase 2A1 (SULT2A1) using HepaRG (AID 2283531). Put shortly: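 HepaRG, 48 h chemical exposure, 8-pt half-log curve from 100 uM in 0.5% DMSO, duplicates. Readout: TaqMan qRT-PCR of SULT2A1 mRNA, housekeeping-normalized. Bidirectional fit vs DMSO baseline.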

Read-out in experiment [14]: Transforming Growth Factor (TGFA), TGFA (gene 7039)
Briefly: LTEA_HepaRG_TGFA: Life Technologies and Expression Analysis (LTEA) Assay for Transforming Growth Factor (TGFA) using HepaRG (AID 2283532). Put shortly: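 Gene expression of TGFA was quantified by qRT-PCR after human HepaRG cells were treated for 48 h with test chemicals (eight concentrations, highest 100 uM, 0.5% DMSO). Activity in either direction was fitted relative to DMSO.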

Read-out in experiment [15]: Transforming Growth Factor (TGFB1), TGFB1 (gene 7040)
Kind of experiment: LTEA_HepaRG_TGFB1: Life Technologies and Expression Analysis (LTEA) Assay for Transforming Growth Factor (TGFB1) Transporter using HepaRG (AID 2283533). Put shortly:
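qRT-PCR readout of TGFB1 transcript in HepaRG lysates, normalized to three housekeeping genes; gain or loss of signal fitted relative to 0.5% DMSO vehicle. Exposure: 48 h, 8-point curve from 100 uM, duplicate wells.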

Read-out in the next experiment: TIMP1, TIMP1 (gene 7076)
Kind of experiment: LTEA_HepaRG_TIMP1: Life Technologies and Expression Analysis (LTEA) Assay for TIMP1 using HepaRG (AID 2283534).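 Further: TaqMan qRT-PCR signal normalized to ACTB GAPDH and POLR2A housekeeping genes.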 Put shortly:
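HepaRG, 48 h exposure, 8-pt half-log series from 100 uM in 0.5% DMSO, duplicates; TIMP1 transcript by Fluidigm qRT-PCR, housekeeping-normalized; bidirectional curve fit vs DMSO baseline.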

Read-out in experiment [16]: Tumor necrosis factor receptor 1 (TNFRSF1A), TNFRSF1A (gene 7132)
Kind of experiment: LTEA_HepaRG_TNFRSF1A: Life Technologies and Expression Analysis (LTEA) Assay for Tumor necrosis factor receptor 1 (TNFRSF1A) using HepaRG (AID 2283535). Put shortly:
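HepaRG, 48 h plating then 48 h chemical exposure, serum-free induction media; 8-pt CRC from 100 uM, half-log, 0.5% DMSO vehicle, duplicates. Readout: TaqMan qRT-PCR (Fluidigm), housekeeping-gene normalized; bidirectional fit vs DMSO.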

Read-out in experiment [17]: Thyroid Hormone Responsive (THRSP), THRSP (gene 7069)
Briefly: LTEA_HepaRG_THRSP: Life Technologies and Expression Analysis (LTEA) Assay for Thyroid Hormone Responsive (THRSP) using HepaRG (AID 2283536). Put shortly:
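Cell model: human HepaRG, approx. 100,000 cells/well, 0.5% DMSO vehicle. Exposure lasts 48 h; phenobarbital 1 mM serves as induction positive control. Gene expression is measured by qRT-PCR against three endogenous control genes.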

Nuclear factor erythroid 2-related factor 2 (Homo sapiens), sequence (Q16236 whole entry, looked up): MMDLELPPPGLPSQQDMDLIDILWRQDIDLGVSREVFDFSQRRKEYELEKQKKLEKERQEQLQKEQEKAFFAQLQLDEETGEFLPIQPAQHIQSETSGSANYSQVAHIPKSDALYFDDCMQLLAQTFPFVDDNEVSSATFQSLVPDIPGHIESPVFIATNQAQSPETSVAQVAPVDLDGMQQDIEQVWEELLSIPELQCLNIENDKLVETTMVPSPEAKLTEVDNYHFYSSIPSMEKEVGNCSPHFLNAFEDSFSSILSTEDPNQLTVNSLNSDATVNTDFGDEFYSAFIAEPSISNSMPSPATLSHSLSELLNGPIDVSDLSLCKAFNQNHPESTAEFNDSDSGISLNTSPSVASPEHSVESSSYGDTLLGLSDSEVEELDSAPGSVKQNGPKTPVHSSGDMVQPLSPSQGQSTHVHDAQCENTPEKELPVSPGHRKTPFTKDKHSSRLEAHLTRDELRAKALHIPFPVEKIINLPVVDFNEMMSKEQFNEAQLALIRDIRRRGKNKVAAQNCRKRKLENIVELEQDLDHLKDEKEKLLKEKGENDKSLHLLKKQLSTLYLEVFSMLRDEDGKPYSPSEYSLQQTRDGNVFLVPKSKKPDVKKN
Signal transducer and activator of transcription 3 (Homo sapiens), sequence (P40763 whole entry, looked up): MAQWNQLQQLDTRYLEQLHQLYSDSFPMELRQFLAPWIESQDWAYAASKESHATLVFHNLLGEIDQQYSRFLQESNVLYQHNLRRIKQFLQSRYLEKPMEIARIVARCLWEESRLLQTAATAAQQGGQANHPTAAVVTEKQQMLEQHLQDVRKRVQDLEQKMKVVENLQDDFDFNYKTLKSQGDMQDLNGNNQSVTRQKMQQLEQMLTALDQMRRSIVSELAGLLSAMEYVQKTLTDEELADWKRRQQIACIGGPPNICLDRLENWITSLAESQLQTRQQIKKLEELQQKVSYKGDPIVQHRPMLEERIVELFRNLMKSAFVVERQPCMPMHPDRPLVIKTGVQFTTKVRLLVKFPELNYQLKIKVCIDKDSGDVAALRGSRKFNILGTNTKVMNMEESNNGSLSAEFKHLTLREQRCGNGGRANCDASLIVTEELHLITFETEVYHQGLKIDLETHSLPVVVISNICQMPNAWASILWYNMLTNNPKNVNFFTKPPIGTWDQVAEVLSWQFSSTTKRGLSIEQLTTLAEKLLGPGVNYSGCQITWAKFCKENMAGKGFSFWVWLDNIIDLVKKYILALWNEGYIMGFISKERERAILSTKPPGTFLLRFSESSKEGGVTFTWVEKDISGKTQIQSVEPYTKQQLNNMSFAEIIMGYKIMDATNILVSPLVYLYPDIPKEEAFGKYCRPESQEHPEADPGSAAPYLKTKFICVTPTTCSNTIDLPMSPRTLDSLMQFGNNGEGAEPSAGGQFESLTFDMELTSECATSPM

Take `Cc1ccccc1Cl`: the outcome was “inactive” in experiment [1]; “inactive” in the experiment with MYC, MYC (gene 4609); “inactive” in experiment [2]; “inactive” in experiment [3]; “inactive” in experiment [4]; “inactive” in experiment [5]. Besides, the compound was classed as inactive in experiment [6], in experiment [7], in experiment [8], in experiment [9], in experiment [10] and in [11]. Further, the outcome in experiment [12] is “inactive”; in [13], “inactive”; in experiment [14] it was “inactive”; in [15], “inactive”; with TIMP1, TIMP1 (gene 7076) it was “inactive”; in experiment [16], “inactive”. Further, the compound was classed as inactive in experiment [17].

`O=c1[nH]cc(F)c(=O)[nH]1`: the outcome in [1] was “inactive”; with MYC, MYC (gene 4609), “inactive”; in experiment [2] it was “inactive”; in experiment [3], “inactive”; in [8] it was “inactive”; in [9], “inactive”. Besides, the compound was called inactive in experiment [10], in experiment [11], in [12], in experiment [13], in experiment [14] and in [15]. The outcome with TIMP1, TIMP1 (gene 7076) was “inactive”; in [16], “inactive”. Further, the AC50 in [4] was 51 µM (active); in experiment [6], 51 µM (active); in experiment [7], 76 µM (active); in experiment [17], 51 µM (active).

For the compound `CCOc1ccc2c(c1)C(C)=CC(C)(C)N2`, the outcome in experiment [1] is “inactive”; with MYC, MYC (gene 4609) it was “inactive”; in experiment [2] it was “inactive”; in experiment [5] it was “inactive”; in [6] it was “inactive”; in experiment [7] it was “inactive”. Also, the outcome in experiment [8], in experiment [9], in experiment [10], in experiment [11], in experiment [12] and in [13] was inactive. Also, the outcome is “inactive” in experiment [14]; “inactive” in experiment [15]; “inactive” in the experiment with TIMP1, TIMP1 (gene 7076); “inactive” in experiment [16]; “inactive” in [17]. Besides, the results for the AC50 in experiment [3] and in experiment [4] were 31.8 µM (active) and 50 µM (active), respectively.

For the compound `COc1cc(S(=O)(=O)O)c(C)cc1N=Nc1c(O)ccc2cc(S(=O)(=O)O)ccc12`, the outcome in [1] is “inactive”; with MYC, MYC (gene 4609), “inactive”; in experiment [2], “inactive”; in experiment [3], “inactive”; in experiment [4], “inactive”; in [6], “inactive”. Further, the result in experiment [7], in experiment [8], in [9], in [10], in experiment [11] and in [12] was inactive. Moreover, the outcome in experiment [13] is “inactive”; in [14], “inactive”; in [15], “inactive”; in the experiment with TIMP1, TIMP1 (gene 7076), “inactive”; in [16] it was “inactive”; in experiment [17], “inactive”.
